# Results: the supplement of paper PMC8728848
# Many of the other results were omitted from the sample, so the strongest signals are more common in it than they were.
# B1: Blon2468mut (Bifidobacterium longum) (protein)
# chain: MTFIKQMMPRYVASMTAGIVAAAMAATCAFAPVANADAVSPTQETIQSTGRHFMVYYRAWRDVTMKGVNTDLPDDNWISMYDIPYGVDVVNIFSYVPSGQEEQAQPFYDKLKSDYAPYLHSRGIKLVRGIDYTGVAVNGFRTFMKEQNKTESEATEADYDAYAKQVIDKYMISVGLDGLDIDMQAHPNDADVKISDNVIRALSKHIGPKSAKPDTTMFLYDTNGSYLNPFKNVAECFDYVAYQQYGSSSDRTARAAADYQPYIGNEFVPGLTFPEEGDMNNRWYDATEPYEESHFYQVASYVREHNLGGMFVYALDRDGRNYDEDLRRIVPSNLLWTKTAIAESEGMALDTAKTAANHYLDRMSLRQVIDDNAASADKARDMVGKAANLYETNKAVLGGDYGEGFSNTYDPTLEAGLLGIDISVLQQQIDKSSEIIGADTAESDAKTALRMARDAAIDGLTGKIYTADQVSAWSQALKAALDATVPVPTPDSTDQNGNRDKVTNHKVQGQPKQLSATGISTDIIVAVGVTLAIAGVALSLSRKLS
# How the values were obtained:
# Assay in all cases: glycan array binding signal (z-score within array); higher = stronger binding
# Details in all cases: glycan notation: IUPAC condensed, linker removed
# [1] = target: GalNAc(b1-3)GlcNAc
# How it was run: (§1)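 The binding signal is a Z-score computed within each array. Data were drawn from 3228 arrays in the Consortium for Functional Glycomics database, restricted to those with a known protein sequence. Scores were averaged over arrays of the same protein sequence at different concentrations or buffers, and over linkers, and negative values can be taken as non-binding.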
# [2] = target: Glc(a1-4)Glc(a1-4)Glc(a1-4)Glc
# How it was run: as §1
# [3] = target: Glc(b1-6)Glc
# How it was run: as §1
# [4] = target: GlcNAc(b1-2)Man(a1-3)[GlcNAc(b1-2)Man(a1-6)]Man(b1-4)GlcNAc(b1-4)GlcNAc
# How it was run: as §1
# [5] = target: GlcNAc(b1-2)[GlcNAc(b1-4)]Man(a1-3)[GlcNAc(b1-4)][GlcNAc(b1-2)[GlcNAc(b1-6)]Man(a1-6)]Man(b1-4)GlcNAc(b1-4)GlcNAc
# How it was run: as §1
# [6] = target: GlcNAc(b1-3)Gal(b1-4)GlcNAc(b1-3)Gal(b1-4)GlcNAc(b1-3)GalNAc
# How it was run: as §1
# [7] = target: GlcNAc(b1-6)GalNAc
# How it was run: as §1
# [8] = target: Man(a1-2)Man(a1-2)Man(a1-6)[Man(a1-3)]Man
# How it was run: as §1
# [9] = target: Man(a1-2)Man(a1-3)[Man(a1-6)]Man(a1-6)[Man(a1-2)Man(a1-3)]Man(b1-4)GlcNAc(b1-4)GlcNAc
# How it was run: as §1
# [10] = target: Man(a1-3)[Man(a1-6)]Man
# How it was run: as §1
# [11] = target: Man(a1-3)[Man(a1-6)]Man(a1-6)[Man(a1-3)]Man
# How it was run: as §1
# [12] = target: Man(a1-3)[Man(a1-6)]Man(b1-4)GlcNAc(b1-4)GlcNAc
# How it was run: as §1
# [13] = target: Man(a1-3)[Man(a1-6)]Man(b1-4)GlcNAc(b1-4)[Fuc(a1-6)]GlcNAc
# How it was run: as §1
# [14] = target: Man(b1-4)GlcNAc
# How it was run: as §1
# [15] = target: MurNAc(b1-4)GlcNAc
# How it was run: as §1
# [16] = target: Neu5Ac(a2-3)Gal(b1-3)GalNAc6S
# How it was run: as §1
# [17] = target: Neu5Ac(a2-3)Gal(b1-3)[Fuc(a1-4)]GlcNAc(b1-3)Gal(b1-4)[Fuc(a1-3)]GlcNAc
# How it was run: as §1
# [18] = target: Neu5Ac(a2-3)Gal(b1-4)GlcNAc(b1-2)Man(a1-3)[GlcNAc(b1-4)][Neu5Ac(a2-3)Gal(b1-4)GlcNAc(b1-2)Man(a1-6)]Man(b1-4)GlcNAc(b1-4)GlcNAc
# How it was run: as §1
# [19] = target: Neu5Ac(a2-3)Gal(b1-4)GlcNAc(b1-3)Gal
# How it was run: as §1
# [20] = target: Neu5Ac(a2-3)Gal(b1-4)GlcNAc(b1-3)Gal(b1-4)GlcNAc(b1-3)Gal(b1-4)GlcNAc
# How it was run: as §1
# [21] = target: Neu5Ac(a2-3)Gal(b1-4)GlcNAc(b1-3)Gal(b1-4)GlcNAc(b1-3)Gal(b1-4)GlcNAc(b1-2)Man(a1-3)[Neu5Ac(a2-3)Gal(b1-4)GlcNAc(b1-3)Gal(b1-4)GlcNAc(b1-3)Gal(b1-4)GlcNAc(b1-2)Man(a1-6)]GalNAc
# How it was run: as §1
# [22] = target: Neu5Ac(a2-3)Gal(b1-4)GlcNAc(b1-3)Gal(b1-4)[Fuc(a1-3)]GlcNAc
# How it was run: as §1
# [23] = target: Neu5Ac(a2-6)Gal(b1-4)GlcNAc(b1-2)Man(a1-3)[Neu5Ac(a2-3)Gal(b1-4)GlcNAc(b1-2)Man(a1-6)]Man(b1-4)GlcNAc(b1-4)GlcNAc
# How it was run: as §1
# [24] = target: Neu5Ac(a2-6)Gal(b1-4)GlcNAc(b1-2)Man(a1-3)[Neu5Ac(a2-6)Gal(b1-4)GlcNAc(b1-2)Man(a1-6)]Man(b1-4)GlcNAc(b1-4)[Fuc(a1-6)]GlcNAc
# How it was run: as §1
# [25] = target: Neu5Ac(a2-6)Gal(b1-4)GlcNAc(b1-2)Man(a1-6)Man(b1-4)GlcNAc(b1-4)GlcNAc
# How it was run: as §1
# [26] = target: Neu5Ac(a2-6)Gal(b1-4)GlcNAc(b1-3)Gal(b1-4)[Fuc(a1-3)]GlcNAc(b1-3)Gal(b1-4)[Fuc(a1-3)]GlcNAc
# How it was run: as §1
# [27] = target: Neu5Ac(a2-8)Neu5Ac
# How it was run: as §1
# [28] = target: Neu5Ac(a2-8)Neu5Ac(a2-3)Gal(b1-4)GlcNAc
# How it was run: as §1
binder,measurement,setting,value
B1,glycan array binding signal (z-score),[1],-0.05
same,glycan array binding signal (z-score),[2],-0.064
same,glycan array binding signal (z-score),[3],-0.029
same,glycan array binding signal (z-score),[4],-0.069
same,glycan array binding signal (z-score),[5],-0.091
same,glycan array binding signal (z-score),[6],-0.065
same,glycan array binding signal (z-score),[7],-0.094
same,glycan array binding signal (z-score),[8],-0.034
same,glycan array binding signal (z-score),[9],-0.083
same,glycan array binding signal (z-score),[10],-0.056
same,glycan array binding signal (z-score),[11],0.323
same,glycan array binding signal (z-score),[12],6.11
same,glycan array binding signal (z-score),[13],22.6
same,glycan array binding signal (z-score),[14],-0.072
same,glycan array binding signal (z-score),[15],-0.087
same,glycan array binding signal (z-score),[16],-0.077
same,glycan array binding signal (z-score),[17],0.065
same,glycan array binding signal (z-score),[18],-0.063
same,glycan array binding signal (z-score),[19],-0.065
same,glycan array binding signal (z-score),[20],-0.05
same,glycan array binding signal (z-score),[21],-0.005
same,glycan array binding signal (z-score),[22],-0.04
same,glycan array binding signal (z-score),[23],0.012
same,glycan array binding signal (z-score),[24],-0.077
same,glycan array binding signal (z-score),[25],-0.076
same,glycan array binding signal (z-score),[26],-0.078
same,glycan array binding signal (z-score),[27],-0.066
same,glycan array binding signal (z-score),[28],-0.079
